The values below come from PubChem BioAssay (EPA / NIEHS).

Records with an inconclusive call do not appear. Activity calls are given as the source filed them. The calls were made as follows: active = hit-call score of the fitted dose curve at least 0.9, where 1 is the maximum; inconclusive = response in the unintended direction; inactive = score below 0.9.

For orientation: AC50 means the midpoint of the concentration-response curve, whichever way the signal moves.

The nature of this test: Tanguay_ZF_120hpf_SNOU_legacy: (Legacy) Oregon State University Tanguay Lab 120 Hour Post-fertilization zebrafish Assay for Snout Malformation (AID 2283637). How it is done: Tanguay_ZF_120hpf_legacy is a whole embryo, multiplexed endpoint assay using zebrafish larvae exposed for 120 hours post fertilization on a 96-well plate.Tanguay_ZF_120hpf_SNOU_legacy is one of one assay component(s) measured or calculated from the Tanguay_ZF_120hpf_legacy assay. It is designed to make measurements of zebrafish development as detected with brightfield microscopy of developing zebrafish embryos.Data from the assay component Tanguay_ZF_120hpf_SNOU_legacy was analyzed into 1 assay endpoints. This assay endpoint, Tanguay_ZF_120hpf_SNOU_legacy, was analyzed in the positive analysis fitting direction relative to DMSO as the negative control and baseline of activity. Using a type of morphology reporter, gain-of-signal activity can be used to understand changes in developmentals as they relate to the whole embryo. To generalize the intended target to other relatable targets, this assay endpoint is annotated to the zebrafish development intended target family, where the subfamily is embryonic snout morphogenesis.
Zebrafish husbandry: Tropical 5D wild-type adult zebrafish were housed in at an approximate density of 1000 per 100 gallon tank at the Sinnhuber Aquatic Research Laboratory, Oregon State University, Corvallis, OR. Each tank was kept at standard laboratory conditions of 28C on a 14-h light/10-h dark photoperiod in fish water consisting of reverse osmosis water supplemented with a commercially available salt (Instant Ocean). Spawning funnels were placed into the tanks the night prior, and embryos were collected and staged. To increase bioavailability, the chorion was enzymatically removed using pronase (63.6mg/ml, >/= 3.5U/mg, Sigma-Aldrich: P5147) at 4 hours post fertilization (hpf) using a custom automated dechorionator.Chemical exposures: Six hpf dechorionated embryos were placed 1 embryo per well in a 96-well plate prefilled with 90 ul of EM using automated embryo placement systems (AEPS). Ten microliters of each row of dilution plate 2 was added to 2 exposure plates. The final DMSO concentration used was 0.64% (vol/vol). Thirty-two embryos were also exposed to 5uM trimethyltin chloride (positive control). Plates were sealed to prevent evaporation and foil covered to reduce light exposure and kept in a 28C incubator. Embryos were statically exposed until 120 hpf. At 24 hpf, embryos were assessed for photomotor response using a custom photomotor response analysis tool (PRAT) and for developmental toxicity endpoints (MO24: mortality at 24 hpf, DP: developmental progression, SM: spontaneous movement, and NC: notochord distortion). At 120 hpf, locomotor activity was measured using Viewpoint Zebralab and assessed for 18 endpoints. Zebrafish acquisition and analysis program (ZAAP), a custom program designed to inventory, acquire, and manage zebrafish data, was used to collect developmental endpoints as either present or absent (i.e., binary responses were recorded). If mortality occurred for an embryo (at either 24 or 120 hpf), the non-mortality endpoints were not measured.
As for `CCOP(=S)(OCC)SCSCC`, the compound was called inactive.

Consider `CC(Cc1ccc(OCC(=O)O)cc1)NCC(O)c1csc(C(F)(F)F)n1` (stereo not given), for which the outcome was inactive. As to `O=P1(N(CCCl)CCCl)NCCCO1` (stereo not given), the compound was classed as inactive.

In the case of `OCC1CO1` (stereo not given), the compound was classed as inactive. As for `c1cc2c3c(cccc3c1)CC2`, the outcome was inactive. Take `CCCCCCCc1ccc(O)cc1`: the outcome was inactive. Still for that read-out and setting: with `Cc1cccc(N)c1` the entry was “inactive”; with `CCCCN(CCCC)N=O`, “inactive”; with `Cc1ccc([N+](=O)[O-])cc1C`, “inactive”. Take `O=P(Oc1ccccc1)(Oc1ccccc1)Oc1ccccc1`: the result was inactive. In the case of `CC(Cl)(Cl)C(=O)O`, the compound was called inactive.

Consider `CC(C)(C)OOC(C)(C)C`, for which the compound was called inactive. For the compound `CSC(C)(C)C=NO`, the outcome was inactive. With `O=[N+]([O-])c1ccccc1`, the call was inactive. On to `CCOc1ccc(C(C)(C)COCc2cccc(Oc3ccccc3)c2)cc1`, for which the call was inactive.

Turning to `CCOS(=O)(=O)OCC`, the compound was classed as inactive. As for `O=[N+]([O-])c1ccc(Cl)c(Cl)c1`, the compound was classed as inactive. `CCC1(c2ccccc2)C(=O)N=C(O)NC1=O` (stereo not given): the compound was classed as inactive. As for `COCCOCCO`, the compound was classed as inactive. `c1nc[nH]n1`: the compound was called inactive. On to `CCNc1nc(Cl)nc(NC(C)(C)C)n1`, for which the call was inactive.

On to `CCN(CC)c1ccccc1`, for which the result was inactive. Consider `CCCN(CCC)c1c([N+](=O)[O-])cc(C(C)C)cc1[N+](=O)[O-]`, for which the compound was called inactive.

As to `ClC1=C(Cl)C2(Cl)C3C(Cl)C(Cl)CC3C1(Cl)C2(Cl)Cl` (stereo not given), the compound was classed as inactive.

In the case of `O=C(O)C1C(C(=O)O)C2(Cl)C(Cl)=C(Cl)C1(Cl)C2(Cl)Cl` (stereo not given), the compound was called inactive. As for `CCOP(=S)(Oc1ccc([N+](=O)[O-])cc1)c1ccccc1` (stereo not given), the outcome was inactive. In the case of `CCCCN(CCCC)SN(C)C(=O)Oc1cccc2c1OC(C)(C)C2`, the compound was classed as inactive. For the compound `CCCCc1ccccc1`, the call was inactive. On to `O=C(O)C(Cl)Cl`, for which the call was inactive. As to `CN(C)C(=O)Cl`, the compound was called inactive. For `Nc1ccc2ccccc2c1`, the half-maximal activity concentration (AC50) was 33.9 µM (active).

In the case of `Nc1ccc(Cl)cc1`, the call was inactive. Still for that read-out and setting: with `CC(C)(C)c1ccc(O)cc1` the entry was “inactive”. On to `Cc1ccc(O)cc1C`, for which the outcome was inactive. Regarding `c1ccc(OP(Oc2ccccc2)Oc2ccccc2)cc1`, the compound was classed as inactive. `Nc1cc2c3c(c1)C(c1ccccc1)=N[C@@H](NC(=O)c1cccnc1)C(=O)N3CC2`: the call was inactive. As to `CCC(C)(C)c1ccc(O)cc1`, the concentration at half-maximal activity (AC50) was 52.7 µM (active). Take `ClC(Cl)c1ccccc1`: the result was inactive.

For `Cc1ccc(N)cc1N`, the outcome was inactive.

With `CCOC(=O)c1ccccc1C(=O)OCC`, the call was inactive.
